Assay outcomes as filed in PubChem.
TDP1 cell noCPT: qHTS for Inhibitors of human tyrosyl-DNA phosphodiesterase 1 (TDP1): qHTS in cells in absence of CPT. actives 15% (n = 420,000). Potency, µM (top dose mostly 46.2 µM), for inactives: top-dose activity change, negative = growth inhibition, most hits filed as inhibitors. DT40 Tdp1-/- hTDP1 cells, no CPT, ATP luminescence, 48 h; note: nearly all actives have a fitted effect of over 55% in size
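Compound effects on proliferation are scored in DT40 Tdp1-/-;hTDP1 cells in the absence of CPT. ATP levels (CellTiter-Glo luminescence) are recorded after a ≥48 hr, 37 °C incubation.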
ELG1 DNA repair: qHTS screen for small molecules that inhibit ELG1-dependent DNA repair in human embryonic kidney (HEK293T) cells expressing luciferase-tagged ELG1; HEK293T ELG1-luciferase reporter, luminescence, 16 h; DNA damage induced by 5-fluorouridine; Potency, µM (titrated, usually from 46.1 µM), inactives show at the highest dose activity change, negative = inhibition, actives largely listed as inhibitors; actives 2.3% (n = 330,000); note: nearly all actives have a fitted effect of over 55% in size
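Cells (2,000 per well) received 5-fluorouridine plus test compound or DMSO and were incubated 16 hr at 37 °C, 5% CO2. Luciferase activity was read by luminescence 30 min after ONE-Glo addition; signal suppression marked inhibition of damage-induced ELG1 function.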
ALOX12 inh: Primary qHTS assay for inhibitors of human arachidonate 12S-lipoxygenase (ALOX12): Round 2. Polyunsaturated fatty acid lipoxygenase ALOX12 (Homo sapiens), P18054. Potency, µM (highest dose often 108 µM), for inactives: at the highest dose activity change, negative = inhibition, usual class: inhibitors. AID 1671190, 2021. purified 12hLO, xylenol orange hydroperoxide absorbance. actives 1.1% (n = 580,000)
Target sequence (P18054 whole entry, looked up): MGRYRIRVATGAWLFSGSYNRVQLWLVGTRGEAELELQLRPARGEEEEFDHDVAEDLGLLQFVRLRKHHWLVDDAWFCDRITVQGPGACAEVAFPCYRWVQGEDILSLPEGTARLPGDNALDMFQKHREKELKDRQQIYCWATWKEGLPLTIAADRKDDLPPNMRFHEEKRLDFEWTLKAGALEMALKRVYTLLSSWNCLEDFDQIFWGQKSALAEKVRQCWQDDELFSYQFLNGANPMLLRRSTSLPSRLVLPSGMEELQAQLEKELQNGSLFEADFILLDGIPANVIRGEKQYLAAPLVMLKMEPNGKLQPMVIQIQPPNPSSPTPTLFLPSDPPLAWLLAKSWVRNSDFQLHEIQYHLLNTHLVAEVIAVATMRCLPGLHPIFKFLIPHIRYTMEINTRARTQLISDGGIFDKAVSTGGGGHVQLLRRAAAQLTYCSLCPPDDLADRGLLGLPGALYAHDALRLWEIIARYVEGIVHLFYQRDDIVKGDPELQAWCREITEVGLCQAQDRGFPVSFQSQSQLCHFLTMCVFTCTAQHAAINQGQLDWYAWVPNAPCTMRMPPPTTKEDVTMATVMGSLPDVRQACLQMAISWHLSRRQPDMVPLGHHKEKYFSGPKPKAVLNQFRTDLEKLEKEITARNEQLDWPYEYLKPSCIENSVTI
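Purified human 12hLO (150 nM final) in 25 mM Hepes, 0.01% Triton X-100, pH 7.0 was preincubated 15 min at room temperature with compound. Then 40 uM arachidonic acid was added, 30 min. Hydroperoxide was read by Fe-XO absorbance ratio 573/405 nm.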
TDP1 cell CPT: qHTS for Inhibitors of human tyrosyl-DNA phosphodiesterase 1 (TDP1): qHTS in cells in presence of CPT; Potency, µM (top dose mostly 46.2 µM), for inactives: at the top dose activity change, negative = growth inhibition, hits mostly inhibitors; actives 12% (n = 420,000); chicken DT40 Tdp1-/-;hTDP1 cells + 20 nM CPT, ATP luminescence, 48 h; note: nearly all actives have a fitted effect of over 55% in size
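Chicken DT40 Tdp1-/- cells complemented with human TDP1, 400 cells/well, exposed to compounds plus 20 nM camptothecin for at least 48 h at 37 C; viability read as ATP content by CellTiter-Glo luminescence.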
RORg inh: qHTS for inhibitors of ROR gamma transcriptional activity; Potency, µM (doses to about 53.6 µM), for inactives: top-dose activity change, negative = inhibition, usual class: inhibitors; AID 2551, 2010; Nuclear receptor ROR-gamma (Mus musculus), P51450; actives 5.4% (n = 310,000); Drosophila S2 Gal4-RORgamma UAS-luciferase reporter, 20 h; note: nearly all actives have a fitted effect of over 60% in size
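Luminescence from a UAS-regulated Photinus luciferase reporter in stably transfected Drosophila Schneider cells is measured; decreased signal marks ROR gamma inhibition. Fusion expression is induced by 700 uM copper sulfate for 20 hr.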
VP16 counter: VP16 counterscreen qHTS for inhibitors of ROR gamma transcriptional activity | Drosophila S2 Gal4-VP16 UAS-luciferase, luminescence, 20 h | Potency, µM (doses to about 53.6 µM), for the others: top-dose activity, negative = inhibition, most hits filed as inhibitors | actives 3.5% (n = 310,000) | AID 2546, 2010;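 note: Gal4-VP16 expression switched on by copper sulfate through the metallothionein promoter; nearly all actives have a fitted effect of over 50% in size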
An asterisk follows results filed as active; ? = inconclusive; · = no result shown; [ ] = dose if it differs, or a comment. Sampled rows, rich in hits. Any-hit rate of the full collection: about 15%. Calls come from the whole dose curve; as a rule, active = well fitted curve in the direction sought with a large enough effect; inconclusive = small, poorly fitted or top-dose-only effect, or another doubt; inactive = no such curve, though single readings can be large; an effect the other way counts as inactive or inconclusive. % is set by controls: 0 for no effect and ±100 for the full control effect; potency is the fitted concentration of half-maximal effect.

SMILES	TDP1 cell noCPT	ELG1 DNA repair	ALOX12 inh	TDP1 cell CPT	RORg inh	VP16 counter
COC(=O)c1ccc(CSc2ccc3nnc(-c4ccc(OC)c(OC)c4)n3n2)o1	10.3µM*	·	-14.8%	?	·	·
Cc1ccccc1-c1nn(-c2ccc(F)cc2F)cc1CNCCCN(C)C	7.31µM*	-6.0%	-6.0%	?	-36.4%	-4.4%
COCCNC(=O)c1cnn2c(C(F)F)cc(-c3ccccc3)nc12	20.6µM*	?	-6.0%	?	0.0%	4.6%
COC(=O)c1c(Cl)c2n3ccccc3c(C)c(-c3ccccc3)c-2c1C(=O)OC	23.1µM*	?	?	?	-3.7%	-11.3%
COc1cccc(S(=O)(=O)NCc2ccc(C(=O)N3CCN(c4ccccc4)CC3)cc2)c1	16.4µM*	-18.4%	0.0%	16.4µM*	?	2.5%
COC(=O)c1c(-c2ccc(F)cc2)csc1NC(=O)CN1CCN(c2ccccc2)CC1	·	·	1.8%	·	·	·
O=C(NCCc1ccc(Cl)cc1)c1ccc(CSCc2ccccc2Cl)o1	16.4µM*	·	?	14.6µM*	·	·
CCCn1c(=S)[nH]c2cc(C(=O)N3CCCC(C(=O)OCC)C3)ccc2c1=O (centres undefined)	20.6µM*	-29.1%	6.5%	14.6µM*	11.2µM*	?
N#Cc1ncn(Cc2nnc(-c3ccccc3)o2)n1	·	·	2.2%	·	·	·
O=C(O)c1ccc(Nc2nc(-c3ccc(Cl)cc3)cs2)cc1O	·	·	10µM*	·	·	·
Cc1ccc(-c2nc3cccnc3s2)cc1NS(C)(=O)=O	20.6µM*	?	4.2%	?	39.3%	22.5%
O=S(=O)(c1ccccc1)N1CCN(S(=O)(=O)N2CCCCCC2)CC1	-15.6%	-4.0%	-14.1%	4.6%	3.5%	-2.5%
Fc1ccc(/C=N\Nc2cccc(F)c2)cc1	-8.3%	-4.1%	14.0%	-16.4%	-31.9%	2.3%
Cc1ccc2nc3sc(C(=O)Nc4ccc(N5CCOCC5)cc4)c(N)c3cc2c1	·	-12.5%	·	·	-1.3%	1.7%
COc1ccc(OC)c(NC(=O)C2(C)CCN2Cc2ccc(SC)cc2)c1 (centres undefined)	-29.8%	·	2.5%	6.9%	·	·
CN(C)S(=O)(=O)N(C)CC1COc2ccccc2O1 (centres undefined)	·	·	3.9%	·	·	·
C=CCOC(=O)C(C#N)c1nc2ccccc2nc1N1CCN(c2ccccc2)CC1 (centres undefined)	·	·	-40.2%	·	·	·
COc1ccc(S(=O)(=O)Nc2ccc3cn[nH]c3c2)cc1C	?	?	-6.4%	-18.1%	43.4%	-12.8%
COc1ccc(OC)c(NC(=O)c2c(NCc3ccc(N(C)C)cc3)sc3c2CCCC3)c1	?	·	?	20.6µM*	·	·
COc1ccc(NC(=O)Cn2c(=O)oc3cc(S(=O)(=O)N4CCCCCC4)ccc32)cc1OC	13µM*	·	6.4%	16.4µM*	·	·
CC(C(=O)N(C)CC(=O)Nc1ccccc1C(F)(F)F)N1CCCC(C(F)(F)F)C1 (centres undefined)	·	·	-56.9%	·	·	·
O=C(CCCc1c[nH]c2ccccc12)NCCc1c[nH]c2ccccc12	16.4µM*	-19.7%	-2.9%	?	?	-4.6%
CC1(C)CC(NC(=O)C2CCC2)CC(C)(CNC(=O)C2CCC2)C1 (centres undefined)	·	·	-14.5%	·	·	·
